Our source for the binding signal values is article PMC7862700, “An all-to-all approach to the identification of sequence-specific readers for epigenetic DNA modifications on cytosine”.

What all share (test): DAPPL (digital affinity profiling via proximity ligation, sequencing); 10 mM Tris-HCl pH 7.5, 50 mM NaCl, 1 mM DTT, 4% glycerol, room temperature, 30 min; GST-TFs on glutathione beads, 16-mer random dsDNA library, 0.1% formaldehyde crosslink after washing; high values mean tight binding
Holding throughout (details): protein: recombinant; tags: N-terminal GST; dsDNA, one strand shown

Assay [1] has as its target T1, FLI1 (Homo sapiens, UniProt Q01543 1-452).
T1 sequence: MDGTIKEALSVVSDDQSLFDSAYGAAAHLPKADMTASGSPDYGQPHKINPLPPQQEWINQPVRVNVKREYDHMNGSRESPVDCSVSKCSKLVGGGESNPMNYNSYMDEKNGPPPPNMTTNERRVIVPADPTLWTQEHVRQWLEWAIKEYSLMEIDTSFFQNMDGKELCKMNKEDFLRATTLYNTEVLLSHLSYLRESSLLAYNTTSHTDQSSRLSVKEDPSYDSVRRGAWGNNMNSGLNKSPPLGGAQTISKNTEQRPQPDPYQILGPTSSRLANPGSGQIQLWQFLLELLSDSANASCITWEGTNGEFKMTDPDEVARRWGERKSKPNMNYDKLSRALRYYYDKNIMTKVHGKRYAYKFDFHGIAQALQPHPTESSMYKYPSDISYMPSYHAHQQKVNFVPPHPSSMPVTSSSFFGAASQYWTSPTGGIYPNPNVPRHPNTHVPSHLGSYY
The procedure, abridged:
(§1)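 Binding signal is each hexamer's read frequency for a factor divided by its frequency in the tag-only sample. The factors were GST-fused human transcription factors from yeast, captured on glutathione beads, DNA-barcoded and pooled with that sample. Pools were incubated with 200 nmole of a random double-stranded 16-mer DNA library in Tris/NaCl/DTT/glycerol buffer at room temperature for 30 min, then washed, crosslinked with 0.1% formaldehyde, proximity-ligated with BsaI/T4 ligase (1 h, 37 °C), PCR-amplified and sequenced on an Illumina NextSeq500.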

Assay [2] concerns the target T2, ELK1 (Homo sapiens, UniProt P19419 1-428).
T2 sequence: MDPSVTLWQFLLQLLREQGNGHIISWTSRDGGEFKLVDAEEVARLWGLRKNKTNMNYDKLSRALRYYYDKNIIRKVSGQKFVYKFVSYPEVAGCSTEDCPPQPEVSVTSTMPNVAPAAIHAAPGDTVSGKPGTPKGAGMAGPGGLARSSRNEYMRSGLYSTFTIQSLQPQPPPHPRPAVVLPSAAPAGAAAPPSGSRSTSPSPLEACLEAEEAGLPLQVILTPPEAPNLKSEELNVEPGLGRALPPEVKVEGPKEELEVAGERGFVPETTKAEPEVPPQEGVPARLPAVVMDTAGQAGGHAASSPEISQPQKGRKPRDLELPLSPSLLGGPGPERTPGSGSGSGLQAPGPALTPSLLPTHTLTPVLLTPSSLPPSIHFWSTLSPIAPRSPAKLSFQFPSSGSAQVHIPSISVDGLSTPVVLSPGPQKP
The procedure, abridged:
as §1

Assay [3] deals with T3, GABPA (Homo sapiens, UniProt Q06546 1-454).
T3 sequence: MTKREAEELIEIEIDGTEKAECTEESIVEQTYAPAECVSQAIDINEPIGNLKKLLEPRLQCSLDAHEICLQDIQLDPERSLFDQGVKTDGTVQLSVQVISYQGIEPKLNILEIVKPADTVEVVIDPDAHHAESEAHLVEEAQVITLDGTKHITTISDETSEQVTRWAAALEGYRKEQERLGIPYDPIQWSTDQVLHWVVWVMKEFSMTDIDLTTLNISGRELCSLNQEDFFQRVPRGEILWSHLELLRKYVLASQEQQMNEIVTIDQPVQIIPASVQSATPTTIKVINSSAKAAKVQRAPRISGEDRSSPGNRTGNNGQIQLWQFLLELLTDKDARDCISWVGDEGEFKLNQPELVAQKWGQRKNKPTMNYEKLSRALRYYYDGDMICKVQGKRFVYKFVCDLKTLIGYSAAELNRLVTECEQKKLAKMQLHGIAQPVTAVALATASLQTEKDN
The essentials:
as §1

Assay [4] addresses T4, ERG (Homo sapiens, UniProt P11308 1-479).
T4 sequence: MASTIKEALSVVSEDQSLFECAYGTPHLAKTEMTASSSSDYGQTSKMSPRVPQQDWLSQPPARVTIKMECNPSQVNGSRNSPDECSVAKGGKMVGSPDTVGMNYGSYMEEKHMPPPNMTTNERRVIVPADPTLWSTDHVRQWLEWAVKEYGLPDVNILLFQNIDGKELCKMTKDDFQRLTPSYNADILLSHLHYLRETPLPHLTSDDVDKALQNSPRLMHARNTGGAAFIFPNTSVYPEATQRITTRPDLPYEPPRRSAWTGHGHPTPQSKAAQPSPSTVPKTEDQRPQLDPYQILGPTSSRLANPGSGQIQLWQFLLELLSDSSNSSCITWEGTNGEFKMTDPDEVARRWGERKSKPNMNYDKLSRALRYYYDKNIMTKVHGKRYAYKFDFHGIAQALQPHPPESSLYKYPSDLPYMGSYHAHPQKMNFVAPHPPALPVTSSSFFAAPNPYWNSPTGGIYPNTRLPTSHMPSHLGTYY
The essentials:
as §1

Assay [5] concerns the target ELF1 (Homo sapiens, UniProt P32519 1-619). The essentials:
as §1

Assay [6] deals with T5, EHF (Homo sapiens, UniProt Q9NZC4 1-300).
T5 sequence: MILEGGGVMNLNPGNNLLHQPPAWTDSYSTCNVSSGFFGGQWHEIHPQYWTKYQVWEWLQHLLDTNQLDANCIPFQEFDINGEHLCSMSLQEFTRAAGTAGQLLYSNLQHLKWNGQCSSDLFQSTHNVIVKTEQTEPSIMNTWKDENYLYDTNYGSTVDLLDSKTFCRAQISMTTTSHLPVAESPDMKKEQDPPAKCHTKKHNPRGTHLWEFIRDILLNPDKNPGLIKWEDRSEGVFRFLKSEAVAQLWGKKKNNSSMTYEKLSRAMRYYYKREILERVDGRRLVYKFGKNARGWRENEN
The essentials:
as §1

In assay [7] the target is SPI1 (Homo sapiens, UniProt P17947 1-270). The essentials:
as §1

The target in assay [8] is SPIB (Homo sapiens, UniProt Q01892 1-262). The procedure, abridged: as §1
Sequence of SPIB (Q01892 whole entry): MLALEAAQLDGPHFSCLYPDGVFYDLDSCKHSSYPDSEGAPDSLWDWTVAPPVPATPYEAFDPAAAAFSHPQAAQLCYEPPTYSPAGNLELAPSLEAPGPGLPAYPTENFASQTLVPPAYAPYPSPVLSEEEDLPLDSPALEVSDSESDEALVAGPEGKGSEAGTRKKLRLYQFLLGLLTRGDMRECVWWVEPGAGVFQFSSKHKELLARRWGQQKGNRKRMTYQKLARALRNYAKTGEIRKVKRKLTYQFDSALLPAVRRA
In assay [9] the target is T6, ELK3 (Homo sapiens, UniProt P41970 1-407).
T6 sequence: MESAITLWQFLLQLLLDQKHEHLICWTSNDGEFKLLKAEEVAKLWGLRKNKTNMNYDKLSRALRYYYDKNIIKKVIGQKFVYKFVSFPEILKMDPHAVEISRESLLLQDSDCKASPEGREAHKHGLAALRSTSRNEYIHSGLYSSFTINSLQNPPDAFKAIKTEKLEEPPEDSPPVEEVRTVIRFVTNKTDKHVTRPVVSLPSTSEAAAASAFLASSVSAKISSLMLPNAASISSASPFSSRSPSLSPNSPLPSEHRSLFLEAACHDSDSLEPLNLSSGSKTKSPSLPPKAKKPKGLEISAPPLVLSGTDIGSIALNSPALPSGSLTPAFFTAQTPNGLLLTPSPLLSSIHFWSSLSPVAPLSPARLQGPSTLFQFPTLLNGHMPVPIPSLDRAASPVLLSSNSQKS
The procedure, abridged: as §1

In assay [10] the target is ETV5 (Homo sapiens, UniProt P41161 1-510). The procedure, abridged:
as §1

Assay [11] has as its target T7, SPIC (Homo sapiens, UniProt Q8N5J4 1-248).
T7 sequence: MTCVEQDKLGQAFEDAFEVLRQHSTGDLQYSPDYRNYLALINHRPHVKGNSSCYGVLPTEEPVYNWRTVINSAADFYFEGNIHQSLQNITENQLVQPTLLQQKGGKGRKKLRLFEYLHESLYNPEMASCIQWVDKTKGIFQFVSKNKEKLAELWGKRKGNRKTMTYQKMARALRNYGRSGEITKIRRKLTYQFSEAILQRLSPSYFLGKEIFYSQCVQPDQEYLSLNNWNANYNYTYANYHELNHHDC
The essentials:
as §1

Assay [12] addresses ELF4 (Homo sapiens, UniProt Q99607 1-663). The essentials: as §1
Assay [13] deals with T8, ELK4 (Homo sapiens, UniProt P28324-2 1-405).
T8 sequence: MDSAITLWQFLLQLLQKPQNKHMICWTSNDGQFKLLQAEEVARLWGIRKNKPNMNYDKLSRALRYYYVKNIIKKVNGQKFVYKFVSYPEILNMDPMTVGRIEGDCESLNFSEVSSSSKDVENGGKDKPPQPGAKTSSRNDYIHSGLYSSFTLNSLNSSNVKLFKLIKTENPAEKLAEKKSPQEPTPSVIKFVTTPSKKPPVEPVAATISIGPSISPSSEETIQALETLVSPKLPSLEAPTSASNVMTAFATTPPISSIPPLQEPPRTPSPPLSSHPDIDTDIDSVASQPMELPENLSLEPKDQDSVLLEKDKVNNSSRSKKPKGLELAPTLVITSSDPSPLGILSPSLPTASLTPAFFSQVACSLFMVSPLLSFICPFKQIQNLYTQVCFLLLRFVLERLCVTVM
The procedure, abridged:
as §1

Assay [14] concerns the target T9, ETV2 (Homo sapiens, UniProt O00321 1-342).
T9 sequence: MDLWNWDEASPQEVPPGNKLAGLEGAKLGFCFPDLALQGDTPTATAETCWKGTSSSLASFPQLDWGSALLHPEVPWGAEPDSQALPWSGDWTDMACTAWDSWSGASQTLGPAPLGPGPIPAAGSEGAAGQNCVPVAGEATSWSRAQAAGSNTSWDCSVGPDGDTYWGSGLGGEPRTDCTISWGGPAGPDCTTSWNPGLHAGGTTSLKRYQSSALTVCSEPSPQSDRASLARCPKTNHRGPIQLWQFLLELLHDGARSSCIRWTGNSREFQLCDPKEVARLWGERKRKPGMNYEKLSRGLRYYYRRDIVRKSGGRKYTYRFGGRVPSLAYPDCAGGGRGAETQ
The essentials: as §1

Assay [15] concerns the target T10, ELF3 (Homo sapiens, UniProt P78545 1-371).
T10 sequence: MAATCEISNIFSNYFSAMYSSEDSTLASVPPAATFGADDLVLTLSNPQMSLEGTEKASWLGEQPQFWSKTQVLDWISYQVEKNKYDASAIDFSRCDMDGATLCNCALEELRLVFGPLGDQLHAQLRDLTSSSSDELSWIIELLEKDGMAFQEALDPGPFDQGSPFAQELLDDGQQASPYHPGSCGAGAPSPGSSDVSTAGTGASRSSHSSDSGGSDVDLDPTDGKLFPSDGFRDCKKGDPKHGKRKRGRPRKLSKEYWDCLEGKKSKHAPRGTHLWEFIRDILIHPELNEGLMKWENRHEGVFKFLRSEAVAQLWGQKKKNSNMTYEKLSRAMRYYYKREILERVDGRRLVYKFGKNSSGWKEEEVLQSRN
The essentials: as §1

Assay [16] addresses CRX (Homo sapiens, UniProt O43186 1-299). The procedure, abridged:
as §1

The target of assay [17] is ETV1 (Homo sapiens, UniProt P50549 1-477). The procedure, abridged:
as §1

Assay [18] addresses T11, FEV (Homo sapiens, UniProt Q99581 1-238).
T11 sequence: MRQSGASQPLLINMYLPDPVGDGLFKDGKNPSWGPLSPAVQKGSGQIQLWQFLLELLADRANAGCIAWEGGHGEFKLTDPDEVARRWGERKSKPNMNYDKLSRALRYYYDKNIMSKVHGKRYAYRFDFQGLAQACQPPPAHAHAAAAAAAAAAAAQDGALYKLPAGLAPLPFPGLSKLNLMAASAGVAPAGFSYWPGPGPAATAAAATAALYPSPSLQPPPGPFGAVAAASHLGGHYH
The essentials: as §1

Sequence of ETV5 (P41161 whole entry): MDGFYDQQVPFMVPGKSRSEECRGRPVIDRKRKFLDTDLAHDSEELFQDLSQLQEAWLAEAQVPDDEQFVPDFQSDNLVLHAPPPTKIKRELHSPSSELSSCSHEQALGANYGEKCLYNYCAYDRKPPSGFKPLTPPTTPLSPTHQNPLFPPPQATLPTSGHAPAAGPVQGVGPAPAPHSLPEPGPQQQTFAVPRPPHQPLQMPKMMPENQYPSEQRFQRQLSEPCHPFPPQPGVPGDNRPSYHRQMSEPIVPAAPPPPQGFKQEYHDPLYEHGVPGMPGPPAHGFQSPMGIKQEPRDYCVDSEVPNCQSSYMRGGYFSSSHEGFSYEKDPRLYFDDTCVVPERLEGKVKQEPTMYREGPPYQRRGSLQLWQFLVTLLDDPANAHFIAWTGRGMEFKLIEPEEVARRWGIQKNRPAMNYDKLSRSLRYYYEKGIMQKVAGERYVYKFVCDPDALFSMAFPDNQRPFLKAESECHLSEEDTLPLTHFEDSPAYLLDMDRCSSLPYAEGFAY
Sequence of ELF4 (Q99607 whole entry): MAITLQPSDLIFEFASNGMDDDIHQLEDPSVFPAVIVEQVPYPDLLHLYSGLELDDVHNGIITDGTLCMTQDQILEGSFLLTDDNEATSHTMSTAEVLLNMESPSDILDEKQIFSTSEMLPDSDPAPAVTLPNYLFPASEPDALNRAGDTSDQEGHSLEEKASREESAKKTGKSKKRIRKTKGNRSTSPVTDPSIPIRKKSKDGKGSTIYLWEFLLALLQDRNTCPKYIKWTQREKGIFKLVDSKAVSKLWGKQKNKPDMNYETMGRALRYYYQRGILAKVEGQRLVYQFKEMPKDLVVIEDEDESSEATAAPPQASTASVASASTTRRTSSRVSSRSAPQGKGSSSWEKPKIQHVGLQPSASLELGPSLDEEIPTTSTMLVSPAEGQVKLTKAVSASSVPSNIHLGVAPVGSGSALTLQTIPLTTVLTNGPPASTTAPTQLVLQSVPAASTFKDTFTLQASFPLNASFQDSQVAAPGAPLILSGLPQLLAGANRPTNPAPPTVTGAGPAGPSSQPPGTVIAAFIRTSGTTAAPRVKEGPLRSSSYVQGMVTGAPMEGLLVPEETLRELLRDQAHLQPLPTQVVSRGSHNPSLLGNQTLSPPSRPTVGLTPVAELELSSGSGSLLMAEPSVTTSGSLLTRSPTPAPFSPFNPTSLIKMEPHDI
Sequence of ELF1 (P32519 whole entry): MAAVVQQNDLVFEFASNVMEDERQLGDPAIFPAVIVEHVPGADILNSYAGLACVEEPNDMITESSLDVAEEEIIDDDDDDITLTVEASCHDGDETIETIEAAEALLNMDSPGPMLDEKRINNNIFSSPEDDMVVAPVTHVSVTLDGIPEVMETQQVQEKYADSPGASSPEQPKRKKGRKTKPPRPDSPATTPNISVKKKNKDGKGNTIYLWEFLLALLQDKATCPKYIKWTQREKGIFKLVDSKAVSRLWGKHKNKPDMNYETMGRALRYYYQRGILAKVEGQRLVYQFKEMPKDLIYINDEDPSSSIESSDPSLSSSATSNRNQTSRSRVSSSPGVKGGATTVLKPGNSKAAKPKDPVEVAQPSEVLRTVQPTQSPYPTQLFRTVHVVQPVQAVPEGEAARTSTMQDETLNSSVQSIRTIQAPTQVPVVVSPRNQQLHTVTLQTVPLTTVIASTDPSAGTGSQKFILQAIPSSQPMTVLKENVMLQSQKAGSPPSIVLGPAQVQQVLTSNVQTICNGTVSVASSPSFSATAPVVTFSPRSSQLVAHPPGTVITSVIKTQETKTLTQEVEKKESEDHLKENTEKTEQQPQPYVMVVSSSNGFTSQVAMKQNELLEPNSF
Sequence of ETV1 (P50549 whole entry): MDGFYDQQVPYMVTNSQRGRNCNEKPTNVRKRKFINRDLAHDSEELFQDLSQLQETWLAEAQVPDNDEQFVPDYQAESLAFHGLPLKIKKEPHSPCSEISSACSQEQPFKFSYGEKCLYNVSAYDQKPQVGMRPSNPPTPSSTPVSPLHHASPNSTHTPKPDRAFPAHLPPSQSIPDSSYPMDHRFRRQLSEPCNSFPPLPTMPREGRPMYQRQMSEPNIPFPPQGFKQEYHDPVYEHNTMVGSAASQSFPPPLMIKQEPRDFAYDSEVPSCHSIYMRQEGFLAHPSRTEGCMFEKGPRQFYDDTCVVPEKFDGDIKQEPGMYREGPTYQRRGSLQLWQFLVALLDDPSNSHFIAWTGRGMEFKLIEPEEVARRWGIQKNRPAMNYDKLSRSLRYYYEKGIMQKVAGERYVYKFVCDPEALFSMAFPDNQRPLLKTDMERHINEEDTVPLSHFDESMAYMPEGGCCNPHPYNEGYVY
Sequence of CRX (O43186 whole entry): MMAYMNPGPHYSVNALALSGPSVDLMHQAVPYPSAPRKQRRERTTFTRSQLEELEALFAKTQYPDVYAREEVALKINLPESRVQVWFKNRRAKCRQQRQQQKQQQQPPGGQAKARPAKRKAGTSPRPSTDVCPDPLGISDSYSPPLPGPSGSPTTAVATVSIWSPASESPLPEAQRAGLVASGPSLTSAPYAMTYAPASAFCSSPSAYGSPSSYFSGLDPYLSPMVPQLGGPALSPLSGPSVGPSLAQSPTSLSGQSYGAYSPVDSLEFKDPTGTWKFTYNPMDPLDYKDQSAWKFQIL

With TGCTGA, the binding signal is 1.11 fold enrichment (6-mer frequency, TF over GST control) in assay [1]; 1.03 fold enrichment (6-mer frequency, TF over GST control) in assay [2]; 1.07 fold enrichment (6-mer frequency, TF over GST control) in [3]; 1.01 fold enrichment (6-mer frequency, TF over GST control) in assay [4]; 1.07 fold enrichment (6-mer frequency, TF over GST control) in [5]; 1.14 fold enrichment (6-mer frequency, TF over GST control) in assay [6]. Moreover, the binding signal is 1.12 fold enrichment (6-mer frequency, TF over GST control) in [7]; 1.01 fold enrichment (6-mer frequency, TF over GST control) in assay [8]; 1.19 fold enrichment (6-mer frequency, TF over GST control) in assay [9]; 1.07 fold enrichment (6-mer frequency, TF over GST control) in assay [10]; 1.18 fold enrichment (6-mer frequency, TF over GST control) in [11]; 1.15 fold enrichment (6-mer frequency, TF over GST control) in [12]. Moreover, the binding signal in assay [13] is 1.11 fold enrichment (6-mer frequency, TF over GST control); in assay [14] it was 1.15 fold enrichment (6-mer frequency, TF over GST control); in [15], 1.09 fold enrichment (6-mer frequency, TF over GST control); in assay [16] it was 1.04 fold enrichment (6-mer frequency, TF over GST control); in assay [17], 1.12 fold enrichment (6-mer frequency, TF over GST control).

With ACCTTG, the binding signal in assay [1] is 1.27 fold enrichment (6-mer frequency, TF over GST control); in assay [2], 1.37 fold enrichment (6-mer frequency, TF over GST control); in assay [3] it was 1.24 fold enrichment (6-mer frequency, TF over GST control); in assay [4] it was 1.1 fold enrichment (6-mer frequency, TF over GST control); in [5], 1.21 fold enrichment (6-mer frequency, TF over GST control); in [6], 1.3 fold enrichment (6-mer frequency, TF over GST control). Moreover, the binding signal in assay [7] is 1.17 fold enrichment (6-mer frequency, TF over GST control); in [8], 1.18 fold enrichment (6-mer frequency, TF over GST control); in [9], 1.38 fold enrichment (6-mer frequency, TF over GST control); in assay [18] it was 1.12 fold enrichment (6-mer frequency, TF over GST control); in assay [10] it was 1.2 fold enrichment (6-mer frequency, TF over GST control); in [11], 1.17 fold enrichment (6-mer frequency, TF over GST control). Further, the binding signal is 1.22 fold enrichment (6-mer frequency, TF over GST control) in assay [12]; 1.21 fold enrichment (6-mer frequency, TF over GST control) in assay [13]; 1.4 fold enrichment (6-mer frequency, TF over GST control) in assay [14]; 1.29 fold enrichment (6-mer frequency, TF over GST control) in assay [15]; 1.03 fold enrichment (6-mer frequency, TF over GST control) in assay [16]; 1.21 fold enrichment (6-mer frequency, TF over GST control) in [17].
